# Hit rate of the full screen: of about 330,000 compounds, about 7,300 (2.2%) were called active.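 How the source made its calls: active means inhibition of at least 40%; inactive means the rest.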 Many of the other results were omitted from the sample, so actives are more common in it than they were.
# Assay: growth inhibitors of tim10-1 mutant yeast, primary screen, luminescence, uHTS (AID 463190);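 further: mutant grown at 25 °C; 0% = DMSO wells with yeast and 100% = wells holding no yeast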
# Settings: S. cerevisiae tim10-1 ts strain growth, BacTiter-Glo, 24 h; at 20 µM; stronger effect = higher value
row,Compound,inhibition
1,CCOc1ccc(CN2CCN(Cc3ccc(C)o3)CC2CCO)cc1 (configuration not stated),5.81% (inactive)
2,COc1ccc(OC)c(-c2c(=O)n(OCc3ccccc3Br)c3ccccc3[n+]2[O-])c1,47.1% (active)
3,CN(C(=O)CCN1C(=O)/C(=C/c2ccccc2F)SC1=S)C1CCS(=O)(=O)C1 (configuration not stated),6.93% (inactive)
4,O=C(N/N=C/c1cccnc1)c1ccc(NC(=O)c2ccc(F)cc2)cc1,-1.83% (inactive)
5,O=C(CCCC(=O)N1CCN(c2cccc(Cl)c2)CC1)c1ccccc1,29.5% (inactive)
6,COC(=O)CSc1snnc1-c1ccc(Cl)c(Cl)c1,47.3% (active)
7,CCc1noc(C)c1C(=O)Nc1nc2ccc(OC)cc2s1,26.7% (inactive)
8,CCOC(=O)c1ccccc1N1C(=O)C2Sc3[nH]c(=O)sc3C(/C=C/c3ccccc3)C2C1=O (configuration not stated),40.6% (active)
9,COc1cc(CN2CCC(n3nccc3NC(=O)CCCc3ccccc3)CC2)ccc1O,25.4% (inactive)
10,COc1ccccc1NC(=O)N1CCCC1C(=O)NCc1cccs1 (configuration not stated),16.7% (inactive)
11,FC(F)(F)c1cccc(NC(=S)Nc2cccc(Cl)c2)c1,48.1% (active)
12,COc1ccc(CC(=O)N[C@@H]2c3cc(OC)c(OC)cc3C[C@H]2OCc2ccccc2)cc1,15.2% (inactive)
13,C=CCNC(=O)c1ccccc1SCc1c(C)noc1C,18% (inactive)
14,CC(=O)NC(CC(=O)Nc1cccc(S(=O)(=O)N2CCCC2)c1)c1ccccc1 (configuration not stated),19.9% (inactive)
15,CN(C(=O)CSc1nnc(C2CC2)n1C)C1CCCc2ccccc21 (configuration not stated),-15.4% (inactive)
16,CCCc1nn2c(=O)cc(CSCC(=O)Nc3cccc(C)c3)nc2s1,5.18% (inactive)
17,NC(=O)c1sc2nc3c(c(-c4ccccc4)c2c1N)CCC3,41.3% (active)
18,COC(=O)c1cc(NC(=O)c2nn(C)c(=O)c3ccccc23)cc(C(=O)OC)c1,13.9% (inactive)
19,COc1ccc(-c2oc3ncn(Cc4ccco4)c(=N)c3c2-c2ccc(OC)cc2)cc1,41.7% (active)

row,Compound,inhibition
1,Cc1[nH]n(-c2ccccc2)c(=O)c1CCOC(=O)c1ccc(C(F)(F)F)cc1,16.7% (inactive)
2,C=CCOc1ccc(/C=N/n2cncn2)cc1OC,6.25% (inactive)
3,NC(=O)C1CCN(C(=O)/C(=C/c2ccco2)NC(=O)c2ccccc2)CC1,-8.85% (inactive)
4,Cn1nc(C(F)(F)F)c(C(=O)Nc2cccc(C(F)(F)F)c2)c1SCc1ccc(Cl)cc1,36% (inactive)
5,O=C(Nc1cccc(Cl)c1)c1cc(S(=O)(=O)N2CCCCC2)c[nH]1,-3.59% (inactive)
6,CCOc1cc2c(Cl)ncnc2c(OCC)c1OCC,19.3% (inactive)
7,O=CN1CCN(C(=O)c2ccc3c(c2)OCO3)CC1,-19.2% (inactive)
8,Nc1ccc(-c2nnc(-c3ccccc3)o2)cc1,-11.5% (inactive)
9,Cc1ccc(Oc2cnn(-c3ccccc3)c(=O)c2Br)cc1,42.1% (active)
10,CC(C)NS(=O)(=O)c1ccc(OCC(=O)NC2CCCCCC2)cc1,4.48% (inactive)
11,CCc1ccc(C(CNc2nc(C(F)(F)F)nc3ccccc23)N(C)C)cc1 (configuration not stated),29.3% (inactive)
12,Cc1ccc(-c2cn3cc([N+](=O)[O-])ccc3n2)cc1,-1.69% (inactive)
13,Cc1ccc(Oc2ccc3c(c2)C(=O)N(c2cccc4cccnc24)C3=O)cc1,18.3% (inactive)
14,Cc1ccc(CS(=O)(=O)c2ncc(Cl)c(C(=O)Nc3nnc(C)s3)n2)cc1,20.6% (inactive)
15,COc1ccccc1N1CCN(C(=O)c2ccc(Cl)c(S(=O)(=O)N3CCCC3)c2)CC1,22% (inactive)
16,COC(=O)c1ccccc1NS(=O)(=O)c1ccc2[nH]c(=O)[nH]c2c1,5.53% (inactive)
17,COC(=O)c1cc2c(N)c(C(=O)c3ccc(Cl)cc3)sc2nc1C(OC)OC,10.6% (inactive)
18,CC(C)NC(=O)C(=O)NCCN1CCN(S(=O)(=O)c2ccc(Cl)cc2)CC1,2.58% (inactive)
19,COC(=O)c1ccc(/C=C2/C(=O)Oc3ccccc32)cc1,39.9% (inactive)

row,Compound,inhibition
1,Cc1nc(-c2ccccc2)cn2c1nc1ccccc12,40.7% (active)
2,COc1cc(C2C(C(=O)Nc3ccccc3OC)=C(C)Nc3ncnn32)ccc1O (configuration not stated),8.15% (inactive)
3,O=c1oc(-c2ccco2)nc2sc3c(c12)CCCCC3,41.5% (active)
4,Cc1cc(C)c(NC(=O)CN2C(=O)NC(Cc3ccccc3)C2=O)c(C)c1 (configuration not stated),-9.44% (inactive)
5,N#CC1(C#N)C(C(=O)C23CC4CC(CC(C4)C2)C3)C12CCOCC2 (configuration not stated),47.6% (active)
6,COc1ccc(C(C#N)(CC(=O)O)c2cnccn2)cc1OC (configuration not stated),-2.88% (inactive)
7,O=C1c2ccccc2C(=O)c2c1cccc2N1CCN(C/C=C/c2ccccc2)CC1,23.3% (inactive)
8,CCNC(=S)N1CCN(CCN=CC2=C(O)CC(C)(C)CC2=O)CC1,-11.3% (inactive)
9,Cc1ccc(C(=O)O)cc1S(=O)(=O)NCC1CCCO1 (configuration not stated),-1.57% (inactive)
10,Cn1c(-c2sccc2OCc2cccc(C(F)(F)F)c2)n[nH]c1=S,43.5% (active)
11,Cc1ccc(CNC(=O)CCC(=O)N2CC(C)Sc3ccccc32)cc1 (configuration not stated),28.3% (inactive)
12,COc1ccc(-c2cnc(SCCNC(=O)c3ccc4c(c3)OCO4)[nH]2)cc1,-13.2% (inactive)
13,COc1cc(N2C(=O)CSC2=S)cc(OC)c1OC,-10% (inactive)
14,N#CC(C(N)=O)=C1CCC2(CC1)OCCCCO2,17.1% (inactive)
15,COCC(=O)Nc1c(I)c(C(=O)NCC(O)CO)c(I)c(C(=O)N(C)CC(O)CO)c1I (configuration not stated),6% (inactive)
16,CCOc1ccc(C2/C(=C(/O)c3ccc4c(c3)CC(C)O4)C(=O)C(=O)N2CCCn2ccnc2)cc1 (configuration not stated),-3.88% (inactive)
17,CC(C)C(O)C1CCN(Cc2nc(Cc3ccccc3Cl)no2)CC1 (configuration not stated),15.8% (inactive)
18,CCOC(=O)C1CCN(CCC(=O)Nc2cccc(C)c2)CC1,11.5% (inactive)
19,Cc1ccc(C)c(N2CCN(C(=O)CCCCn3c(=O)[nH]c4ccccc4c3=O)CC2)c1,40.7% (active)
